Pf growth 96h: inhibits malaria parasite growth, 96 h | P. falciparum luciferase reporter growth, 96 h | Potency, µM (highest dose often 28.7 µM), without a hit: top-dose activity change, negative = inhibition, usual class: inhibitors | hit rate 6.9% among 320,000 | AID 504834
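Erythrocytes infected with luciferase-expressing P. falciparum were dispensed at 2% hematocrit and 0.05% parasitemia (final), then incubated with compounds 96 hours at 37 C in 5% CO2. Luminescence after detection reagent addition reported growth.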
HCV inhibitor: blocks hepatitis C virus. Potency, µM (series often up to 41.8 µM), inactives show top-dose activity change, negative = inhibition, most hits filed as inhibitors. AID 651820. Huh7.5.1 HCVcc-Cre infection, luciferase reporter, 44 h. hit rate 3.4% among 340,000
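Reporter virus HCVcc-Cre (~0.5 moi) infects cells exposed to compound; seeding density 1,000 cells/well with 4 h settling beforehand. Luminescence, 15 sec read, taken 44 h post-infection following a 15 min RT substrate incubation.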
Pf growth 48h: P. falciparum growth inhibition at 48 hours (one generation); hit rate 5.9% among 310,000; Potency, µM (highest dose often 28.7 µM), for inactives: top-dose activity change, negative = inhibition, actives largely listed as inhibitors; P. falciparum luciferase growth in erythrocytes, 48 h; AID 504832
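Firefly luciferase activity from engineered P. falciparum reports growth; inhibitors lower the luminescent signal. Cultures contained 2% hematocrit erythrocytes at 0.1% final parasitemia.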
AMA1 RON2 block: inhibitors of Plasmodium falciparum AMA1-RON2 interaction. AlphaScreen AMA1-biotinylated RON2 peptide binding. Potency, µM (top dose mostly 58.2 µM), for the others: top-dose activity change, negative = inhibition, most hits filed as inhibitors. hit rate 0.2% among 360,000. AID 720542;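 also: 0% = vehicle wells and -100% = peptide control; nearly all actives have a fitted effect of over 45% in size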
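AMA1 (3D7) with his tag at 25 nM final met compounds first, then biotinylated RON2 peptide at 25 nM; detection used donor plus acceptor beads, 10 µg/mL apiece, read by AlphaScreen after 30 min at room temperature.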
* marks the source's active call; other numbers are inactive results; u = inconclusive; x = no result shown; [ ] = remark or other dose. Sampled rows, rich in hits. Any-hit rate of the full collection: about 11%. Calls follow the shape of the dose curve; as a rule, active = well fitted curve in the direction sought with a large enough effect; inconclusive = small, poorly fitted or top-dose-only effect, or another doubt; inactive = no such curve, though single readings can be large; an effect the other way counts as inactive or inconclusive. Unless noted, % is scaled to controls: 0 for no effect and ±100 for the full control effect; potency is read from the fitted curve at half-maximal effect.

SMILES	Pf growth 96h	HCV inhibitor	Pf growth 48h	AMA1 RON2 block
O=C(NCCCN1CCN(CCCNC(=O)c2cccc(Cl)c2)CC1)c1cccc(Cl)c1	11.7µM*	u	u	13.8%
COc1ccc(CN2C(=O)C(CC(C)C)Nc3ncnc(N4CCOCC4)c32)cc1 (stereo unspecified)	u	20.5%	u	0.5%
CCCCNC(=S)Nc1cccc2cnccc12	-10.7%	10µM*	7.7%	-6.3%
Cc1n[nH]c(C)c1S(=O)(=O)N(C)Cc1ccco1	-26.9%	3.7%	-13.3%	-4.8%
CNC(=S)Nc1cc(C(=O)N2CCCC2)ccc1N1CCCC1	5.22µM*	-7.2%	22.2%	-6.6%
CCN(CC)C(=O)c1cc(Cl)ccc1NC(=O)c1ccco1	5.5%	-4.1%	5.3%	-19.1%
Cc1ccc(OC(C)C(=O)Nc2ccccc2C(=O)NCc2cccnc2)cc1C (stereo unspecified)	0.8%	x	u	6.0%
CC(C)(C)C(=O)NC(=S)N1CCCC1	-20.5%	2.9%	10.3%	21.0%
COc1cc(C(=O)Nc2c(C(=O)O)[nH]c3ccccc23)cc(OC)c1OC	-0.6%	19.9%	0.9%	11.1%
CCOC(=O)c1c(NC(=O)COc2cccc3c2CCN(C)C3=O)sc2c1CCC2	13.1µM*	-3.6%	u	-1.0%
Cc1ccc(Oc2nc(-c3ccccc3)ncc2S(=O)(=O)c2ccc(C)cc2)cc1	-1.9%	5.62µM*	-27.9%	31.8%
CCn1cc(C(=O)NCCN(CC(C)C)CC(C)C)c(=O)c2cc(S(=O)(=O)N3CCOCC3)ccc21	0.3%	-16.9%	u	4.2%
CC(=O)c1c(C)[nH]c(C(=O)CSc2ccc(F)cc2)c1C	116.9%	12.6µM*	91.4%	-1.9%
NC(=O)NC(=O)CSc1nnc(-c2ccc(Cl)cc2)n1CC1CCCO1 (stereo unspecified)	3.4%	11.5%	0.0%	15.3%
COC(=O)C(Cc1c[nH]c2ccccc12)NC(=O)c1cc(-c2ccc(OC)c(OC)c2)oc1C (stereo unspecified)	u	10µM*	2.94µM*	-1.8%
O=C(Nc1ccc(N2CCN(C(=O)c3ccccc3)CC2)cc1)c1cc2ccccc2o1	x	u	11.7µM*	-0.8%
Nc1ccn(CC(=O)NCCNc2ccc([N+](=O)[O-])cn2)c(=O)n1	21.2%	u	1.2%	13.5%
COc1ccc(N(CC(=O)Nc2ccc(F)cc2)S(=O)(=O)c2ccccc2[N+](=O)[O-])c(OC)c1	8.1%	-15.4%	u	-5.9%
O=C(NCCN1CCCCC1)c1ccc(Oc2cc(Cl)cc(Cl)c2)o1	4.65µM*	u	7.38µM*	10.5%
c1ccc(CCNc2ncnc3sccc23)nc1	239.2%	u	123.6%	45.2%
COc1ccc2nccc(/C=C/c3ccnc4ccc(OC)cc34)c2c1	3.7µM*	u	3.29µM*	-19.5%
CCN(CC(=O)NC1CCS(=O)(=O)C1)C(=O)/C=C/c1cccs1 (stereo unspecified)	18.5%	-4.0%	-3.2%	-3.3%
CN(C)c1ccc(N/C=C/C(=O)C(C)(C)C)cc1	x	u	2.33µM*	-17.6%
COC(=O)C(C)Oc1cc(C)ccc1COc1ccc(-n2nc(C)n(C(F)F)c2=O)cc1 (stereo unspecified)	x	0.9%	x	20.4%
CCOC(=O)c1sc(NC(=O)c2cccc(S(=O)(=O)N3CCN(C)CC3)c2)cc1C	-8.8%	u	2.33µM*	-9.4%
SMILES	Pf growth 96h	HCV inhibitor	Pf growth 48h	AMA1 RON2 block
CCOC(=O)c1c(C)oc2c1cc(O)c1ccccc12	-1.9%	31.6µM*	120.5%	-7.0%
O=C(Nc1cc(S(=O)(=O)N2CCCCC2)ccc1N1CCOCC1)c1cc(=O)[nH]c2ccccc12	8.28µM*	-22.7%	u	-5.7%
Cc1cccc(N2CCN(C3=NC(=O)C(Cc4ccccc4)S3)CC2)c1 (stereo unspecified)	11.7µM*	-9.2%	-14.0%	0.8%[2.32 µM]
COCCNCC(=O)Nc1ccc(C)c(S(=O)(=O)N2CCCCC2)c1	-2.7%	3.7%	-2.5%	-2.8%
COc1ccc(N2C(=O)N3[C@H](c4ccc(Br)cc4)[C@@H]4C(=O)N(C(C)(C)C)C(=O)[C@@H]4[C@]3(Cc3ccccc3)C2=O)cc1	u	-8.3%	-81.8%	7.7%
CSCCC(NS(=O)(=O)c1ccc(Br)cc1)C(=O)OCC(=O)NC1CC1 (stereo unspecified)	u	6.5%	7.9%	5.2%
Cc1ccc2nc(/C(C#N)=N/O)[nH]c2c1	13.1µM*	20.8%	u	49.0%
CCOC(=O)c1cc(CC)sc1NC(=O)c1ccc([N+](=O)[O-])c(N2CCOCC2)c1	u	-1.6%	26.5%	5.6%
CC1(C)CC(=O)C([N+](=O)[O-])=C(NCCCC(=O)O)C1	0.1%	27.1%	17.1%	8.9%
COc1ccc(OC)c(CNc2ccc([N+](=O)[O-])cc2C)c1	44.9%	-20.6%	u	12.6µM*
COc1ccc(-n2c(-c3ccc(Br)cc3)c[n+]3c2CCCCC3)cc1	0.586µM*	9.7%	1.04µM*	-9.5%
COc1ccc(C(=O)Nc2nnc(SCC(=O)Nc3ccc(NC(C)=O)cc3)s2)c(OC)c1	72.1%	-12.1%	141.2%	-5.0%
CC[n+]1c(/C=C2/C=C(C)CC(C)C2)sc2ccccc21 (stereo unspecified)	u	3.55µM*	u	-14.7%
O=C(CCCc1c[nH]c2ccccc12)N1CCCCCC1	5.86µM*	-2.2%	2.5%	-7.7%
COc1cc(O)c(C(CC(=O)N2CCCC(C)C2)c2ccc(N(C)C)cc2)c(OC)c1 (stereo unspecified)	u	5.3%	u	u
Cc1ccc(S(=O)(=O)N2CC3(O)CN(C(=O)OC(C)C)N(C(=O)OC(C)C)CC3(OC(=O)NCc3ccco3)C2)cc1 (stereo unspecified)	x	x	x	-9.4%
O=C1c2cccc(OCC(=O)N3N=C(c4cccs4)CC3c3ccc(F)cc3)c2CCN1Cc1cccnc1 (stereo unspecified)	u	u	1.47µM*	-5.4%
CS(=O)(=O)N(CC(=O)Nc1cccc([N+](=O)[O-])c1)c1ccccc1	26.2%	-5.5%	15.5%	2.5%
CC(C)(C)c1ccc(OCC(O)CN2CCOCC2)cc1 (stereo unspecified)	x	u	x	9.4%
O=C(c1ccc(-n2cncn2)c2ccoc12)N1CCOCC1	x	x	x	-3.0%
CC(C)(C)c1ccc(OCC(=O)N/N=C/c2cc(Br)ccc2OC(=O)c2ccco2)cc1	u	u	2.08µM*	29.0%
Cc1cc(Br)ccc1NC(=O)CN(C)C(=O)c1ccc(-n2cncn2)c([N+](=O)[O-])c1	u	0.1%	-26.5%	6.3%
COc1ccc(S(=O)(=O)N2CCN(CC(=O)NC(C)c3cccs3)CC2)cc1 (stereo unspecified)	x	x	x	5.2%
O=S(=O)(/N=C(/Nc1ccccn1)c1ccc(Cl)cc1)c1ccc(Cl)cc1	u	8.2%	33.2%	20.6%
COc1ccc(C)cc1N(CC(=O)N1CCc2ccccc2C1)S(C)(=O)=O	47.4%	4.1%	-17.4%	-8.7%
O=C(Nc1ccncc1)c1ccccc1Cl	u	-0.4%	35.4%	11.9%
Cc1ccc(OCCCn2cc(C#N)c3ccccc32)cc1	96.2%	4.8%	55.6%	13.7%
CCOC(=O)C1CCN(C(=O)c2ccc3c(c2)C(=O)N(c2ccccc2C)C3=O)CC1	14.2%	12.7%	u	-1.3%
O=C(c1ccccc1)N1CCN(c2ccc(NCc3ccc4c(c3)OCO4)cc2)CC1	u	11.2µM*	22.1%	28.2µM*
CCn1ncc(CNC(=O)CCSc2nc(-c3ccco3)cc(C(F)(F)F)n2)c1C	59.6%	10µM*	u	-5.6%
